Assay [1] concerns the target Nuclear respiratory factor 1 (Homo sapiens) (UniProt Q16656). Description: ATG_NRF1_CIS: Attagene CIS-FACTORIAL HepG2 Assay for human Nuclear Respiratory Factor 1 (NRF1) Orphan Gene (AID 2282987). The following applies: HepG2 NRF1 cis-element reporter, Attagene multiplex; actives raise or lower the signal. Put shortly: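 Human hepatoma HepG2 cells carrying transfected promoter-regulated reporter units were incubated with test chemicals for 24 h. Reporter transcripts were measured by RT-PCR plus capillary electrophoresis, and endpoints derived by bidirectional fitting with DMSO as baseline.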

Assay [2] is described as follows: ATG_NFI_CIS: Attagene CIS-FACTORIAL HepG2 Assay for human Nuclear Factor I (NFI) (AID 2282989). The following applies: HepG2 cis-regulatory reporter, NFI response element transcription; actives raise or lower the signal. Summed up: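 Endogenous TF activity in HepG2 cells transiently transfected with cis-element-driven multiplexed reporter units, read 24 h after dosing. Reporter mRNA quantified by RT-PCR, 6-FAM labelling, HpaI digestion and capillary electrophoresis; bidirectional fit versus DMSO.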

Assay [3] concerns the target Myc proto-oncogene protein (Homo sapiens) (UniProt P01106). Description: ATG_Myc_CIS: Attagene CIS-FACTORIAL HepG2 Assay for human Myelocytomatosis (Myc) Proto-Oncogene Transcription Factor (AID 2282990). The settings on record: HepG2, Attagene cis-reporter transcription factor activity; actives raise or lower the signal. Summed up: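 Cells of the HepG2 human liver line bear multiple cis-driven reporter transcription units. Reporter mRNA after 24 h exposure is reverse-transcribed, amplified, labelled and resolved by capillary electrophoresis, with gain- or loss-of-signal fitting relative to DMSO.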

The nature of assay [4]: ATG_NF_kB_CIS: Attagene CIS-FACTORIAL HepG2 Assay for human Nuclear Factor Kappa B (NF-kB) (AID 2282991). The following applies: HepG2 Attagene cis-factorial NF-kB reporter mRNA; actives raise or lower the signal. Put shortly: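 Multiplexed cis-reporter assay in transiently transfected HepG2. 24 h treatment; RNA isolated, RT-PCR, labelled fragments resolved by CE. DMSO baseline.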

Assay [5] is described as follows: ATG_NRF2_ARE_CIS: Attagene CIS-FACTORIAL HepG2 Assay for human Nuclear Factor Erythroid 2 Related Factor 2 (NFR2) response to Antioxidant Response Elements (ARE) (AID 2282992).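 As to AC50: reporter mRNA level measured by RT-PCR and capillary electrophoresis fluorescence.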 The following applies: HepG2 Attagene ARE/NRF2 reporter, transcription factor activity; actives raise or lower the signal. Put shortly: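 Cis-factorial assay: transfected HepG2 reporter library, 24 h dosing, mRNA readout via RT-PCR/CE; DMSO-referenced bidirectional analysis.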

Assay [6] is described as follows: ATG_Oct_MLP_CIS: Attagene CIS-FACTORIAL HepG2 Assay for human Octamer-Binding Transcription Factor (Oct) (AID 2282993). The settings on record: HepG2 Attagene cis-factorial Oct reporter, mRNA; actives raise or lower the signal. Summed up:
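HepG2 cells transiently transfected with cis-element-driven reporter transcription units (endogenous TF activity); 24 h compound exposure. Reporter mRNA quantified by RT-PCR, 6-FAM labelling, HpaI digestion and capillary electrophoresis; bidirectional fit versus DMSO baseline.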

Assay [7] has as its target Cellular tumor antigen p53 (Homo sapiens) (UniProt P04637). The assay is described as follows: ATG_p53_CIS: Attagene CIS-FACTORIAL HepG2 Assay for human p53 Transcription Factor (AID 2282994). The settings on record: HepG2 p53 cis-element reporter, Attagene mRNA; actives raise or lower the signal. Summed up: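 Using HepG2 hepatoma cells carrying cis-acting multiplexed reporters, mRNA induction is detected after a 24 h exposure. Gain- and loss-of-signal responses are fitted relative to DMSO-treated cells.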

Assay [8] addresses human Peroxisome Proliferator-activated Receptor delta (PPARd), PPARD (gene 5467) (UniProt Q03181). The assay is described as follows: ATG_PPARd_TRANS: Attagene TRANS-FACTORIAL HepG2 Assay for human Peroxisome Proliferator-activated Receptor delta (PPARd) (AID 2283002; active = hit-call score of the fitted dose curve at least 0.9, where 1 is the maximum). Put shortly:
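Cell-based TRANS reporter: HepG2, transient MRTU transfection, 24 h exposure. Readout = reporter mRNA (RT-PCR/CE, 6-FAM). Gain-of-signal fit vs DMSO control.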

For assay [9], the target named is Peroxisome proliferator-activated receptor gamma (Homo sapiens) (UniProt P37231). The assay is described as follows: ATG_PPARg_TRANS: Attagene TRANS-FACTORIAL HepG2 Assay for human Peroxisome Proliferator-activated Receptor-gamma (PPARg) (AID 2283007; active = hit-call score of the fitted dose curve at least 0.9, where 1 is the maximum). Put shortly:
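Human hepatoma HepG2, transient MRTU transfection, 24 h treatment. mRNA reporter signal by RT-PCR plus capillary electrophoresis, fluorescence detection; fitted for increase over DMSO negative control.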

Assay [10] deals with Nuclear receptor subfamily 1 group I member 2 (Homo sapiens) (UniProt O75469). The assay is described as follows: ATG_PXR_TRANS: Attagene TRANS-FACTORIAL HepG2 Assay for human Pregnane X Receptor (PXR) (AID 2283008; active = hit-call score of the fitted dose curve at least 0.9, where 1 is the maximum). Summed up: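 Fluorescence intensity of FAM-labelled, HpaI-digested reporter amplicons, separated by capillary electrophoresis, quantifies induction. HepG2 cells with PXR-Gal4 trans-reporter system were exposed 24 h; DMSO defines baseline.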

The target in assay [11] is human Peroxisome Proliferator-activated Receptor alpha (PPARa), PPARA (gene 5465) (UniProt Q07869). The assay is described as follows: ATG_PPARa_TRANS: Attagene TRANS-FACTORIAL HepG2 Assay for human Peroxisome Proliferator-activated Receptor alpha (PPARa) (AID 2283001; active = hit-call score of the fitted dose curve at least 0.9, where 1 is the maximum). Summed up: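 Read-out is fluorescence of reporter cDNA fragments resolved by capillary electrophoresis after RT-PCR. Human HepG2 liver cells carried transfected PPARa-Gal4 chimera and GAL4-UAS reporter units, treated 24 h; activity scored as increase over DMSO.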

Assay [12] in a line: BSK_3C_TissueFactor: BioMAP Diversity Plus: 3C Assay for Tissue Factor Biomarker Activity (AID 2282997). The settings on record: BioMAP 3C HUVEC, tissue factor biomarker readout; actives raise or lower the signal. Put shortly: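 Human vascular primary cells (umbilical vein endothelium) received test chemical; Tissue Factor was determined by ELISA at 24 h, and both gain and loss of signal versus DMSO were fitted.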

The nature of assay [13]: BSK_3C_uPAR: BioMAP Diversity Plus: 3C Assay for Urokinase-type plasminogen activator receptor (uPAR) Biomarker Activity (AID 2282998). The settings on record: BioMAP 3C HUVEC, uPAR biomarker ELISA; actives raise or lower the signal. Summed up:
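Primary human umbilical vein endothelial cells, 3C system; surface uPAR measured by ELISA 24 h after dosing. Cytotoxicity via SRB total protein in parallel cultures; bidirectional fit against DMSO.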
Background: An ELISA detects its analyte on a solid surface through an enzyme-linked reagent.

Assay [14] is described as follows: BSK_3C_VCAM1: BioMAP Diversity Plus: 3C Assay for Vascular cell adhesion molecule 1 (VCAM1) Biomarker Activity (AID 2282999). The following applies: BioMAP 3C HUVEC, VCAM1 ELISA, cytokine-stimulated; actives raise or lower the signal. Summed up: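 Endothelial cells from human umbilical vein are treated with test chemical. At 24 h, VCAM-1 is measured by ELISA, and responses in either direction are fitted relative to DMSO.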

Assay [15] is described as follows: BSK_4H_Eotaxin3: BioMAP Diversity Plus: 4H Assay for Eotaxin 3 Biomarker Activity (AID 2283000).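 Also: CCL26 protein level quantified by ELISA in parallel with SRB cytotoxicity check.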 The settings on record: primary human endothelial cells (HUVEC); actives raise or lower the signal. Summed up: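 Readout is Eotaxin-3 (CCL26) level by ELISA in primary human umbilical vein endothelial cells harvested 24 h after chemical exposure; activity fitted in both directions against DMSO control.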

Read-out in assay [16]: Intercellular Adhesion Molecule 1 (ICAM1), ICAM1 (gene 3383)
The assay is described as follows: BSK_3C_ICAM1: BioMAP Diversity Plus: 3C Assay for Intercellular Adhesion Molecule 1 (ICAM1) Biomarker Activity (AID 2283003). The following applies: primary human endothelial cells (HUVEC); actives raise or lower the signal. Put shortly:
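HUVEC primary cells stimulated under 3C conditions; ICAM1 measured by ELISA 24 h after compound dosing. Curves fitted bidirectionally against the DMSO baseline. Overt cytotoxicity checked by SRB staining of parallel cultures.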

The nature of assay [17]: BSK_3C_Proliferation: Cell Proliferation Assessment in the BioMAP Diversity Plus: 3C Assay (AID 2283006). The following applies: primary human endothelial cells (HUVEC). Summed up: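 Subconfluent HUVEC (3C system) cultured with chemical; relative cell number read at 48 h by sulforhodamine B total-protein staining (0.1% SRB after 10% TCA fixation, 560 nm). Bidirectional fit relative to DMSO.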

Molecules are shown by their SMILES. Records with an inconclusive call do not appear. Calls of active or inactive are those of the source. The calls were made as follows, unless noted: active = hit-call score of the fitted dose curve at least 0.9, where 1 is the maximum; inactive = score below 0.9.

By AC50 is commonly meant the concentration at which the activity in the assay is half-maximal.

Chain of Cellular tumor antigen p53 (Homo sapiens) (P04637 whole entry, looked up): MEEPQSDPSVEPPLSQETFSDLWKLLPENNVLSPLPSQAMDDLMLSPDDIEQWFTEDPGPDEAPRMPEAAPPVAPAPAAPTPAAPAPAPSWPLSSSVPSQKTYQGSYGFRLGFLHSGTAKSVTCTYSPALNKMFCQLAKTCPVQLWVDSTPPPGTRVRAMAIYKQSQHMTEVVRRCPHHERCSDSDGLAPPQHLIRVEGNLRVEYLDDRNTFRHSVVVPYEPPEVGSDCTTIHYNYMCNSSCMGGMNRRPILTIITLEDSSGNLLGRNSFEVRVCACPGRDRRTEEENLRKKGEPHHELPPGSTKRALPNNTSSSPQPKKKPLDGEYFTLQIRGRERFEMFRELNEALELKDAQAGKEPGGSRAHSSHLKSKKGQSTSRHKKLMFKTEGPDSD
Chain of Peroxisome proliferator-activated receptor gamma (Homo sapiens) (P37231 whole entry, looked up): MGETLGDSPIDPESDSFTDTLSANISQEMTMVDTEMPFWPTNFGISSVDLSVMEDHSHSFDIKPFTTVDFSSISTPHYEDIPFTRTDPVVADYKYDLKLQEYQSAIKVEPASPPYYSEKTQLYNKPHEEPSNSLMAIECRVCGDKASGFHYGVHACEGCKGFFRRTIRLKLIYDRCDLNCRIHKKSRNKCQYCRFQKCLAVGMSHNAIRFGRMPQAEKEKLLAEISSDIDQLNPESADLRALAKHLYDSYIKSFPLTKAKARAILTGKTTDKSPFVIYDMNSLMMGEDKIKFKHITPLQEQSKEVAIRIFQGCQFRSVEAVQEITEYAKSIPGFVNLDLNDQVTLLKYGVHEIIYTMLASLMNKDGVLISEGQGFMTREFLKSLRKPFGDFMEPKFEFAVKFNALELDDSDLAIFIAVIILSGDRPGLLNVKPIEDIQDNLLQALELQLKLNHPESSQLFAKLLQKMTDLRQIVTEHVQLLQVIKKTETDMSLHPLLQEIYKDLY
Chain of Nuclear receptor subfamily 1 group I member 2 (Homo sapiens) (O75469 whole entry, looked up, the tested form may be a part): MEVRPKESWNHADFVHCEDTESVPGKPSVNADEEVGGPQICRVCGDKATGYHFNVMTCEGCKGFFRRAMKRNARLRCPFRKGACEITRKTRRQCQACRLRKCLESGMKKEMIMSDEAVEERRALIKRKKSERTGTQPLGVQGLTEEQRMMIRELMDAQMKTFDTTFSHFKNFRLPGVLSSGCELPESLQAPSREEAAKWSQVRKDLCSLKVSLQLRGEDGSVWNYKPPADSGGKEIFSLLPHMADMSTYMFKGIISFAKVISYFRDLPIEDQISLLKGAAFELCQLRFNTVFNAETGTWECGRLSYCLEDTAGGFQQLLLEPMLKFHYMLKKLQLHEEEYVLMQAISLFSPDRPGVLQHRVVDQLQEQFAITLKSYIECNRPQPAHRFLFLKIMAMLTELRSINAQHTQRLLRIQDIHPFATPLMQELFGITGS
Chain of Nuclear respiratory factor 1 (Homo sapiens) (Q16656 whole entry, looked up): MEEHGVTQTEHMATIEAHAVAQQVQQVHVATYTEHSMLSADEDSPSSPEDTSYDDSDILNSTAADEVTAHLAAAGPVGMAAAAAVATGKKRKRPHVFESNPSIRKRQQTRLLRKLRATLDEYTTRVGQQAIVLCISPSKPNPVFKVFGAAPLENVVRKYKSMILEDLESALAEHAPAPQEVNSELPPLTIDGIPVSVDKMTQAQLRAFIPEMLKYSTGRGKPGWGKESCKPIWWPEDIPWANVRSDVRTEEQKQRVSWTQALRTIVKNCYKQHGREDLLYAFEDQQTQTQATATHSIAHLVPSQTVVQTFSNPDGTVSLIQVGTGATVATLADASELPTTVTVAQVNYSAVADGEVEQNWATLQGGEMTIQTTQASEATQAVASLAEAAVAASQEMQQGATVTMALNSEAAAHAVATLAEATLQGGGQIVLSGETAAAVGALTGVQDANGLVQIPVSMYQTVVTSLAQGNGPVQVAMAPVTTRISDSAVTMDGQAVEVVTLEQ
Chain of human Peroxisome Proliferator-activated Receptor delta (PPARd), PPARD (gene 5467) (Q03181 whole entry, looked up): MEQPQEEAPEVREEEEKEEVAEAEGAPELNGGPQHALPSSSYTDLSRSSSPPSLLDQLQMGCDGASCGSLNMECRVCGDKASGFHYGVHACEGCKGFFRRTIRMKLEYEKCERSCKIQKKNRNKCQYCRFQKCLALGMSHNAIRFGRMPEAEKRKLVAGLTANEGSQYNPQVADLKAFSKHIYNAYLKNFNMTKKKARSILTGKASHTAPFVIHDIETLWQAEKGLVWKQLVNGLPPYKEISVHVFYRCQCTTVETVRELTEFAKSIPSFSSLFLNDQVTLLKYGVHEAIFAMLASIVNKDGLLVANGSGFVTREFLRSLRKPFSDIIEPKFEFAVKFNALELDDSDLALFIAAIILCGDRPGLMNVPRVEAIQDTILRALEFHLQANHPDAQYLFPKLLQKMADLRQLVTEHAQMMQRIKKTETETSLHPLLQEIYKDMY
Chain of Myc proto-oncogene protein (Homo sapiens) (P01106 whole entry, looked up): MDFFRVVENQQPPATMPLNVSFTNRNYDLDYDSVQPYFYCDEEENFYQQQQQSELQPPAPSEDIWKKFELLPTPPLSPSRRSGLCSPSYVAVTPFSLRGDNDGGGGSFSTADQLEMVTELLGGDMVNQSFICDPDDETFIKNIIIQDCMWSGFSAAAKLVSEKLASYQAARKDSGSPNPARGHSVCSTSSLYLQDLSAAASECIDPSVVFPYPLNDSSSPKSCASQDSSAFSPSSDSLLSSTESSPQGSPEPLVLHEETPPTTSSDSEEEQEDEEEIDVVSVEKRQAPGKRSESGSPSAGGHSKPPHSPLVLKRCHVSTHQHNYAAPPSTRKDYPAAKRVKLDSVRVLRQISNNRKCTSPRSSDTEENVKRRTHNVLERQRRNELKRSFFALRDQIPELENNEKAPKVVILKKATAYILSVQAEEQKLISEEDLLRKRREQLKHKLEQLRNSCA
Chain of human Peroxisome Proliferator-activated Receptor alpha (PPARa), PPARA (gene 5465) (Q07869 whole entry, looked up, the tested form may be a part): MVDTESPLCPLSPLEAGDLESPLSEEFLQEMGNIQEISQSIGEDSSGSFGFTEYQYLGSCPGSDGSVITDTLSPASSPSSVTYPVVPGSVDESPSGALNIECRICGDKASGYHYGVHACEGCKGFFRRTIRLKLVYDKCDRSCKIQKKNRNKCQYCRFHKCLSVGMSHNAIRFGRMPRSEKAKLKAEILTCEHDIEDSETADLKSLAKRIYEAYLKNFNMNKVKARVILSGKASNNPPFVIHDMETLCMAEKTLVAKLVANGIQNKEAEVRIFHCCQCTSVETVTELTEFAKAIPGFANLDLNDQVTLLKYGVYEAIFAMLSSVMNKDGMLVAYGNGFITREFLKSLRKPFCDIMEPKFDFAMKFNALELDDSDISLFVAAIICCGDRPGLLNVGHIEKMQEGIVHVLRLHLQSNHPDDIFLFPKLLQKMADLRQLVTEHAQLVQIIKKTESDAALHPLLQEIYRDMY

With `COC(OC(C)=O)c1ccccc1` (stereo not given), the call in [1], in assay [2], in assay [3], in assay [4], in [5] and in assay [6] was inactive. Further, the result in [7], in [8], in assay [9] and in [10] was inactive.

Take `CC/C=C\CCOC(C)=O`: the result in assay [1], in [2], in [3], in assay [4], in assay [5] and in assay [6] was inactive. For the same compound, the result in [11] and in assay [10] was inactive.

In the case of `CC(Cc1ccc(O)c(O)c1)C(C)Cc1ccc(O)c(O)c1` (stereo not given), the outcome in assay [1] and in assay [3] was inactive. Besides, the AC50 in assay [2] is 19 µM (active); in assay [4] it was 55.3 µM (active); in assay [5] it was 22.8 µM (active); in [6], 20.6 µM (active); in assay [9], 19.3 µM (active); in assay [10], 6.87 µM (active).

For `O=P(O)(O)OCCC(F)(F)C(F)(F)C(F)(F)C(F)(F)C(F)(F)C(F)(F)F`, the result in [1], in assay [2], in [3], in assay [4], in assay [5] and in assay [6] was inactive. The result in assay [7], in assay [12], in [13], in [14], in [15] and in assay [8] was inactive. For the same compound, the result in assay [16], in assay [17] and in assay [10] was inactive.

In the case of `O=S(=O)(OCC(F)F)C(F)(F)F`, the outcome in assay [1], in assay [2], in assay [3], in [4], in assay [5] and in [7] was inactive. Also, the result in [12], in assay [13], in assay [15], in [8], in assay [16] and in assay [17] was inactive. Moreover, the result in assay [9] and in assay [10] was inactive.

These data come from PubChem BioAssay (EPA / NIEHS).
